# Assay outcomes from PubChem BioAssay.
# An excerpt weighted towards active compounds, which were near 2.2% of everything screened.
# IEC-6 tox: counter-screen for KLF5 inhibitors: cytotoxicity in IEC-6 cells; 290,000 compounds, 0.78% hits; IEC-6 cytotoxicity, luminescence viability; inhibition, % at 5 µM; AID 1825; in the data active = inhibition above about 22%;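 also: 0% = plate median of test compound wells and 100% = cytotoxic reference compound wells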
# APP 5UTR inh: APP translation inhibition | SH-SY5Y APP 5'UTR-luciferase reporter, luminescence | AID 1285 | 190,000 compounds, 0.82% hits | inhibition, % at 2 µM;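 active = inhibition above a set limit, derived from the sample mean plus 3 SD, cut at about 45% in these data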
# aSyn 5UTR inh: 5' untranslated region of α-synuclein, MLPCN primary screen. alpha-synuclein 5'UTR reporter, inhibitor activity. inhibition, % (tested at 7.5 µM). 300,000 compounds, 0.82% hits; in the data active = inhibition above about 60%;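 also: H4 neuroglioblastoma cells stably carrying SNCA 5'UTR luciferase fusion; 0% = DMSO wells and 100% = positive control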
# Ba/F3 V617F tox: loss of viability in JAK2V617F-driven Ba/F3 cells | Ba/F3 EpoR-JAK2V617F viability, ATP luminescence | inhibition, % at 5.6 µM | 220,000 compounds, 1.1% hits | AID 1446;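 active = inhibition above the campaign mean plus 3 SD over all tested compounds, cut at about 24% in these data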;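 also: cytokine-independent growth of Ba/F3 cells driven by EpoR plus mutant JAK2; 0% = DMSO-treated cells and 100% = JAK inhibitor I control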
# KLF5 inh: kruppel-like factor 5 inhibition | DLD-1 KLF5 promoter-luciferase reporter, luminescence | inhibition, % at 5 µM | 290,000 compounds, 0.23% hits | AID 1700;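 active = inhibition above a per-plate limit of that plate's mean compound inhibition plus 3 SD, cut at about 60% in these data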;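 also: 0% = DMSO wells and 100% = LY294002 at 200 µM; higher means less KLF5 promoter-driven luciferase light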
# BaF3 parental: reduces parental Ba/F3 cell viability, JAK2V617F counter-screen | CellTiter-Glo ATP luminescence | inhibition, % at 5.6 µM | 220,000 compounds, 1.1% hits;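 active = inhibition above a per-campaign cutoff, the mean inhibition of all tested compounds plus 3 SD, cut at about 27% in these data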;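 also: 0% = DMSO wells and 100% = JAK Inhibitor I control wells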
# * = called active by the depositor; ? = inconclusive; / = no result given.
SMILES,IEC-6 tox,APP 5UTR inh,aSyn 5UTR inh,Ba/F3 V617F tox,KLF5 inh,BaF3 parental
Fc1ccc(-c2csc3[n+]2CCS3)cc1,4,3,2,-1,-12,2
O=C(Nc1ccc(N2CCN(C(=O)c3ccc(Cl)cc3)CC2)cc1)c1ccc([N+](=O)[O-])o1,-4,96*,120*,3,-28,6
COc1ccc(C(=O)Oc2c(CN3CCOCC3)cc(Cl)c3cccnc23)cc1,14,38,54,4,9,4
N#CC1=C(SCC(=O)c2ccc(Br)cc2)NC2=C(C(=O)CCC2)C1c1ccco1 (configuration not stated),3,67*,/,1,-8,2
Cn1cc(CNCc2cn[nH]c2-c2ccc(F)cc2)c(-c2ccc3c(c2)OCCO3)n1,6,-15,-14,4,-9,14
CCCC[n+]1ccn(-c2nc3ccccc3nc2[N-]S(=O)(=O)c2cccs2)c1,18,/,-11,98*,19,86*
CCn1cc(CCCC(=O)NCc2cccc(OC)c2)c2ccccc21,2,/,13,/,-14,/
COc1ccc(C(=O)Nn2c(SCC(=O)NCc3ccccc3)nc3ccccc3c2=O)cc1,4,-66,77*,6,-31,9
CC(=O)C1=NN(c2ccccc2)C(c2cccs2)N1c1ccc(N(C)C)cc1 (configuration not stated),8,-10,2,81*,-87,70*
O=C(N/N=C\c1c(O)ccc2ccccc12)c1ccc(O)cc1,0,/,75*,/,53,/
CCn1c2ccccc2c2cc(NC(=O)COc3ccccc3OC)ccc21,13,36,24,4,-13,10
Cc1ccc(/C=N/NC(=S)NC(C)C)o1,-3,72*,-37,0,-31,2
C=CCn1c(SCc2c(C)noc2C)nc2sc3c(c2c1=O)CCCCC3,-2,0,65*,4,3,6
CN(C)CCN(C(=O)/C=C/c1cccs1)c1nc2c(F)cc(F)cc2s1,-2,8,96*,2,14,7
COc1ccc(OC)c(NC(=S)N2c3ccccc3CC2C)c1 (configuration not stated),1,/,-12,/,1,/
C=CCNC(=O)c1onc(CSc2ccc(Cl)cc2)c1C(=O)O,2,-9,2,49*,-42,35*
O=C(O)C[C@H](O)C[C@H](O)/C=C/c1c(C2CC2)nc2ccccc2c1-c1ccc(F)cc1,/,/,104*,/,/,/
Cn1ncc(Cl)c1C(=O)Nc1nc2ccc(Cl)cc2s1,0,-99,-198,-3,-22,37*
CCOc1ccc(/C=C2\SC(=S)N(CCC(=O)O)C2=O)cc1,2,/,115*,2,35,-7
CC(=O)N1CCc2cc(S(=O)(=O)NCCCN3CCN(Cc4ccccc4)CC3)ccc21,-4,63*,17,-1,-18,6
Cc1cc(C(=O)COC(=O)CCc2nc3ccccc3c(=O)[nH]2)c(C)n1CC1CCCO1 (configuration not stated),-4,/,-4,-1,-13,-7
CCOc1ccc(OCC)c(NC(=O)CN2CCN(CC(=O)NC(C)C)CC2)c1,0,/,14,/,-1,/
c1ccc(-c2cn3nc(-c4ccccc4)cnc3n2)cc1,-7,-172,/,0,-47,4
COc1cc([N+](=O)[O-])cc2sc(NC(=O)c3c(F)cccc3F)nc12,-6,-14,-13,0,-8,5
Oc1ccc(-c2c(C3=CCCCC3)sc3ccccc23)cc1,-2,/,-11,/,-11,/
SMILES,IEC-6 tox,APP 5UTR inh,aSyn 5UTR inh,Ba/F3 V617F tox,KLF5 inh,BaF3 parental
CC1CCc2cc(F)ccc2N1C(=O)C1(C)CC1(Cl)Cl (configuration not stated),4,0,8,1,-26,6
COc1ccc(C(=O)Nc2cccc(C(=O)N/N=C/c3ccc(OC)cc3OC)c2)cc1,10,/,83*,/,-29,/
C=CCc1cccc(/C=N/NC(=O)CNc2ccccc2)c1O,2,21,74*,1,7,5
CCN(CC(=O)Nc1ccccc1OC)CC(=O)Nc1ccccc1-c1ccccc1,24*,3,/,2,17,2
CCOC(=O)c1ccc(NC(=O)NNS(=O)(=O)c2cc(OC)ccc2OC)cc1,2,/,-12,/,-11,/
O=[N+]([O-])c1ccccc1Nc1nc(-c2cccnc2)cs1,3,/,-91,/,-85,/
COc1ccc(C)cc1Nc1n[n+](-c2ccccc2)c(-c2ccc(N(C)C)cc2)s1,1,/,-41,/,-21,/
O=[N+]([O-])c1nn(-c2ccc3c(c2)OCCO3)n(O)c1=Nc1ccc(Cl)cc1,-11,14,12,-4,21,3
Cc1ccc(C(=O)NC(C(=O)NC2CCCC2)c2ccccc2)cc1 (configuration not stated),4,/,1,/,-34,/
CCN1CCN(Cc2ccc(NC(=O)c3cc(NC(=O)C(=O)c4c[nH]c5ccccc45)cc(OC)c3)cc2C(F)(F)F)CC1,/,/,117*,/,/,/
Cc1ccc(NC(=O)CCCSc2ccccc2)cc1S(=O)(=O)N1CCOCC1,6,-8,7,0,6,2
Cc1ccc(NC(=O)CSCC(=O)N2CCN(Cc3ccc4c(c3)OCO4)CC2)cc1,0,/,2,/,-51,/
CCN1CCN(c2ccc(NC(=O)c3ccc(Br)o3)cc2)CC1,-3,/,-91,/,-93,/
CC1=NN(c2nc(-c3ccc(C)cc3)cs2)C(=O)C1N=Nc1ccccc1O (configuration not stated),0,52*,63*,-2,-14,8
COc1ccc(NC(=O)NC2(C(=O)N3CCCC(C)C3)CCCCC2)cc1 (configuration not stated),-5,/,3,/,-2,/
C[n+]1c2n(c3ccccc31)N=C(c1ccc(-c3ccccc3)cc1)CS2,16,0,10,99*,18,71*
O=C(Nc1ccc(Cl)cc1)Nc1ccc(N2CCCC2)c(S(=O)(=O)Nc2ccccc2Cl)c1,4,4,35,53*,-25,37*
COc1cc(/C=C/c2ccc3c(Br)cc(Br)c(O)c3n2)ccc1O,1,/,65*,-5,17,1
Cc1ccc(N2C(=O)CC(NNC(=O)Cc3ccc(F)cc3)C2=O)cc1Cl (configuration not stated),4,/,9,4,4,0
COc1ccc(Cl)cc1NC(=O)CN1CCN(S(=O)(=O)N2CCCCC2)CC1,3,/,7,/,21,/
Cc1ccc[n+](Cc2ccc([N+](=O)[O-])cc2)c1,0,-16,9,2,-28,11
O=C1CS/C(=N\c2ccccn2)N1C1CCCCC1,1,1,22,-2,2,96*
Cc1cc(N/N=C/c2c(O)ccc3ccccc23)nc(-c2ccccc2O)n1,-5,58*,72*,-2,-5,0
O=C(CN1CCN(C(=O)C2CCCO2)CC1)Nc1ccc(Cl)cc1 (configuration not stated),-10,/,8,/,-6,/
CN1/C(=C\C=N\NC(=O)c2cccnc2)C(C)(C)c2ccccc21,1,19,-3,38*,-6,43*
Cc1ccc(C(=O)N/C(=C\c2ccc(-c3ccc(Br)cc3)o2)C(=O)NCCCN(C)C)cc1,4,0,?,23,-12,60*
COc1cc(NS(=O)(=O)c2c(C(=O)N3CCOCC3)c(C)n(C)c2C)cc(OC)c1OC,-8,/,-3,/,-19,/
Cc1cc(C)cc(N(CCC(=O)Nc2nnc(C)s2)S(=O)(=O)c2ccc(Cl)cc2)c1,-4,-1,13,2,-24,9
O=C(CSc1nnc(Cn2nnc3ccccc32)o1)N(Cc1ccc(F)cc1)c1ccccc1,8,4,-11,9,-14,41*
